NTMT1 inh: inhibitors of human N-terminal methyltransferase NTMT1 | NTMT1 MTase-Glo SAH luminescence, purified enzyme | Potency, µM (highest dose often 114 µM), usual class: inhibitors | 59,000 tested, 2.5% active; also: nearly all actives have a fitted effect of over 65% in size
FH mod: Identification of activators of human fumarate hydratase by quantitative high-throughput screening; Fumarate hydratase, mitochondrial (Homo sapiens), P07954; FH coupled MDH/diaphorase resazurin fluorescence, 15 min; Potency, µM (doses to about 79.9 µM), hits mostly inhibitors; 54,000 tested, 0.22% active; also: the screen sought activators but most active calls are inhibition curves; nearly all actives have a fitted effect of over 45% in size
GPR32 ag: agonists of human resolvin D1 receptor DRV1 (GPR32). CHO-K1 GPR32 beta-arrestin PathHunter luminescence, 90 min; zero percent set by DMSO-only wells. activation, % at 76.9 µM. 48,000 tested, 2.5% active. AID 1346428;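 active = activation of at least 60% and not above a set upper limit, about 1 call in 100 departs from these limits; inconclusive = activation of 40% to 60%, or above that upper limit; inactive = activation under 40%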
Target sequence (O75388 whole entry, looked up): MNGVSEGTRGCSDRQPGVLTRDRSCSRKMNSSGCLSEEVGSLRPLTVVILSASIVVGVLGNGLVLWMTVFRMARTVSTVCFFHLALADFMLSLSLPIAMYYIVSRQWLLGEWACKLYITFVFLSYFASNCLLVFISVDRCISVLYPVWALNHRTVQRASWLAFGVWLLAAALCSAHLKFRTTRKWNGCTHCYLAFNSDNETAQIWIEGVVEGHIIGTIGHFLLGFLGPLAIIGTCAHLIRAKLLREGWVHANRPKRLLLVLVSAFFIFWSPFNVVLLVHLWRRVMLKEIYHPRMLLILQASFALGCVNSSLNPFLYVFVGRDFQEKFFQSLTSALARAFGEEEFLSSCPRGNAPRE
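CHO-K1 cells stably expressing ProLink-tagged GPR32 and Enzyme Activator-tagged beta-arrestin were seeded at 2,500 cells/well overnight, exposed to compounds for 90 min at 37 °C, then read by beta-Gal complementation chemiluminescence after 1 h detection reagent.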
SKOV3 invasion: ovarian cancer metastasis inhibition, 3D TME model; SKOV3ip1-GFP adhesion/invasion on 3D omental model, fluorescence; Potency, µM (doses to about 45.8 µM), hits mostly inhibitors; 46,000 tested, 0.1% active; also: nearly all actives have a fitted effect of over 65% in size
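Primary human omental fibroblast/mesothelial 3D culture pre-formed 48 h. SKOV3ip1-GFP cells added with compounds (0.36-46 umol/L), incubated 2 h RT/16 h 37 C, fixed; GFP cells quantified at 488/509 nm.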
Numbers stand for hits; ! = a repeat was not active. Hits are enriched below; roughly 3.9% of the tested compounds scored in any of these assays. Unless noted, calls follow the shape of the dose curve; as a rule, active = well fitted curve in the direction sought with a large enough effect; inconclusive = small, poorly fitted or top-dose-only effect, or another doubt; inactive = no such curve, though single readings can be large; an effect the other way counts as inactive or inconclusive.

Cc1cc(C(C)Nc2ccccc2C(=O)O)c2nc(N3CCOCC3)cc(=O)n2c1 (configuration not stated) was read as NTMT1 inh inactive and FH mod inactive.
`COc1ccc(N2CCN(CCCNC(=O)c3ccc4nc(N5CCCCC5)sc4c3)CC2)cc1` gave NTMT1 inh 22.4µM, FH mod inactive, GPR32 ag inactive and SKOV3 invasion inactive.
For NC1(C(=O)N[C@@H](CCO)c2ccc(Cl)cc2)CCN(c2ncnc3[nH]ccc23)CC1 the results were NTMT1 inh inactive, FH mod inactive and SKOV3 invasion inconclusive.
CCOc1cccc(NC(=O)C2CC(=O)N(CC)C(=Nc3ccc(F)cc3)S2)c1 (configuration not stated) was read as NTMT1 inh inactive, FH mod inactive, GPR32 ag 80.5 and SKOV3 invasion inactive.
For Cc1ccc(-n2nc3c(N4CCC(C(=O)NCc5ccccc5Cl)CC4)nnc(C)c3c2C)cc1 the results were NTMT1 inh inactive, FH mod inactive, GPR32 ag inactive and SKOV3 invasion inconclusive.
For NC(=NCCCCCCN=C(N)N=C(N)Nc1ccc(Cl)cc1)N=C(N)Nc1ccc(Cl)cc1 the results were NTMT1 inh 35µM!, FH mod inactive and SKOV3 invasion inactive.
Screening COc1ccc(NS(=O)(=O)c2ccc3c(c2)[C@H]2C=CC[C@H]2[C@@H](c2ccc(C(=O)O)cc2)N3)cc1 returned NTMT1 inh inconclusive, FH mod 35.5µM, GPR32 ag inactive and SKOV3 invasion inactive.
FC(F)(F)c1ccc(CNc2ccc(Cc3c[nH]c4ncccc34)cn2)cc1 was read as NTMT1 inh inactive and FH mod inactive.
Screening CCc1c(C)nc2nc(-c3ccccc3)nn2c1NCc1ccc(C)cc1 returned NTMT1 inh inactive, FH mod inconclusive, GPR32 ag 72 and SKOV3 invasion inactive.
`Cc1cc2c(s1)c1cnn(Cc3ccc(Cl)cc3)c(=O)c1n2C` gave NTMT1 inh 89.1µM.
Screening CSc1ccc(/C=C/c2nc3ccccc3n2S(=O)(=O)c2cccc(Cl)c2)cc1 returned NTMT1 inh 6.3µM, FH mod inactive, GPR32 ag inactive and SKOV3 invasion inconclusive.
For CCc1ccc(NC(=O)CSc2nc3n[nH]c(C)c3c(=N)n2-c2ccccc2C)cc1 the results were NTMT1 inh inactive, FH mod inactive, GPR32 ag 62 and SKOV3 invasion inactive.
c1ccc2c(CCNc3ccc(Nc4ccncc4)cc3)c[nH]c2c1 was read as NTMT1 inh inconclusive, FH mod inactive and SKOV3 invasion inactive.
`Cc1ccc2nc3c(c(Nc4ccc(C)c(C)c4)c2c1)CCC3` gave NTMT1 inh inactive, FH mod inactive, GPR32 ag 101 and SKOV3 invasion inactive.
CCOC(=O)c1c(NC(=O)c2ccc(S(=O)(=O)N3CCC(C)CC3)cc2)sc2c1CCN(C(C)C)C2 was read as NTMT1 inh inactive, FH mod inactive, GPR32 ag 78.0 and SKOV3 invasion inactive.
For CCCN1CCN(CCCNC(=O)c2ccc3c(c2)sc2nc(-c4ccc(OCC)cc4)cn23)CC1 the results were NTMT1 inh inconclusive, FH mod inactive, GPR32 ag inactive and SKOV3 invasion inconclusive.
For Cc1noc(C)c1-c1ccc2ncnc(NCC3CCN(C)CC3)c2c1 the results were NTMT1 inh inactive.
Screening O=C1CCSc2ccc(S(=O)(=O)Nc3cccc(C(F)(F)F)c3)cc2N1 returned NTMT1 inh inactive, FH mod inactive, GPR32 ag 109 and SKOV3 invasion inactive.
`Cc1ccc(-n2ncc3c(NCCc4ccccc4)ncnc32)cc1Cl` gave NTMT1 inh inactive, FH mod inactive, GPR32 ag 117.2 and SKOV3 invasion inactive.
Screening CN1C[C@H](C(=O)N[C@]2(C)O[C@@]3(O)[C@@H]4CCCN4C(=O)[C@H](Cc4ccccc4)N3C2=O)C[C@@H]2c3cccc4[nH]cc(c34)C[C@H]21 returned NTMT1 inh inactive, FH mod inactive and GPR32 ag inactive.
For CCOc1ccc(CCNC(=O)c2cc3c(-c4ccc(OC)c(OC)c4)nn(C)c3s2)cc1OCC the results were NTMT1 inh inactive, FH mod inconclusive, GPR32 ag inactive and SKOV3 invasion inactive.
Screening CCOC(=O)c1c(NC(=O)c2ccc(S(=O)(=O)N3CCC(C)CC3)cc2)sc2c1CCN(CC)C2 returned NTMT1 inh inactive, FH mod inactive, GPR32 ag inactive and SKOV3 invasion inconclusive.
CCCc1ncc(C[n+]2ccccc2C)c(N)n1 was read as NTMT1 inh 35µM, FH mod inactive and GPR32 ag inactive.
O=S(=O)(c1cccc2c(I)cccc12)N1CCCNCC1 was read as NTMT1 inh 40µM!, FH mod inactive and GPR32 ag inactive.

High-throughput results from PubChem BioAssay.
